# Records with an inconclusive call do not appear. The source made the active and inactive calls. Calls come from the whole dose curve; as a rule, active = well fitted curve in the direction sought with a large enough effect; inconclusive = small, poorly fitted or top-dose-only effect, or effect the other way, or another doubt; inactive = no such curve, though single readings can be large or run the other way.
# Target: Alpha-galactosidase A (Homo sapiens) (UniProt P06280)
# Experiment: Confirmation of Inhibitors of Human alpha-Galactosidase Using Spleen Homogenate; note: 0% is about no effect
# Details: alpha-galactosidase enzyme activity; series mostly up to 56.2 µM; activity change: at the top concentration
# From the text: NIH Chemical Genomics Center [NCGC]
# NIH Molecular Libraries Probe Production Centers Network [MLPCN]
# Assay Submitter (PI): Wei Zheng
# Alpha-galactosidase is a homodimeric glycoprotein that hydrolyzes the terminal alpha-galactosyl moieties from glycolipids and glycoproteins. Deficiency of this enzyme results in Fabry Disease with progressive accumulation of globotriaosylceramide and other glycosphingolipids in vascular endothelial cells that causes renal failure, myocardial infarction and stroke, and premature death in patients. It has been reported that the improper folding and trafficking of alpha-galactosidase resulting from genetic mutations may account for a significant number of Fabry patients. […] We optimized this alpha-galactosidase assay in 1536-well plate format for identification of novel small molecule inhibitors or activators with structures other than the sugar analogs in order to develop new pharmacological chaperones. In particular, this assay is directed towards discovering compounds active in more natural setting, tissue homogenate, that may have been missed by screens of the purified enzyme under more stringent conditions. This assay attempted to confirm hits from the primary screening.
# NCGC Assay Protocol Summary:
# This is a fluorogenic enzyme assay with 4-methylumbelliferyl-alpha-D-galactopyranoside as the substrate and human spleen homogenate containing alpha-galactosidase as the enzyme preparation. Upon hydrolysis of this fluorogenic substrate, the resulting product, 4-methylumbelliferone (which excites at 365 nm and emits at 440 nm) can be detected by a fluorescence plate reader. Data were normalized to the controls for basal activity (without enzyme) and 100% activity (with enzyme). The AC50 values were determined from concentration-response data modeled with the standard Hill equation.
# Assay buffer: 50 mM citric acid (titrated with potassium phosphate to pH 5.0), 0.01% Tween-20 (pH 5.0 is an optimal condition for this enzyme assay)
# 1536-well assay protocol for the alpha-galactosidase from human spleen homogenate:
# (1) Add 2 ul/well spleen homogenate (1 ug)
# (2) Add 23 nL compounds in DMSO solution. The final titration was 0.5 nM to 58 uM.
# (3) Add 2 ul of substrate (1 mM final)
# (4) Incubate at 37C for 40 min
# (5) Add 2 ul stop solution (1M NaOH and 1M Glycine mixture, pH 10)
# (6) Detect the assay plate in a ViewLux plate reader (PerkinElmer) with Ex=365 nm and Em=440nm.
# Keywords: Alpha-galactosidase, Fabry Disease, pharmacological chaperone, chaperone therapy, high throughput screening, alpha- galactosidase inhibitor, MLSMR, MLSCN, NIH Roadmap, qHTS and NCGC
# Alpha-galactosidase A (Homo sapiens), sequence (P06280 32-429 limits assumed): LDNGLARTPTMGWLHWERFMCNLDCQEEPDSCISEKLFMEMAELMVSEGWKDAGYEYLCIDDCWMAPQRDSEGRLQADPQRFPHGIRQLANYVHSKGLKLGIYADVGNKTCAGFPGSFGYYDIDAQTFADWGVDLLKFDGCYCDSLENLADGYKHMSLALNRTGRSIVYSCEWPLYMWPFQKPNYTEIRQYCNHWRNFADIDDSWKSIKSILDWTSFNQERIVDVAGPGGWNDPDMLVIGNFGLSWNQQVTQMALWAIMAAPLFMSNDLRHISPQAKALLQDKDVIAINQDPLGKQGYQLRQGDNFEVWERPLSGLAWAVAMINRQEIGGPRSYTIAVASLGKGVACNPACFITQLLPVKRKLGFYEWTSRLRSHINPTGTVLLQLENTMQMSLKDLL
SMILES,activity change,outcome
CC(C)(C)c1cc(C=C(C#N)C#N)cc(C(C)(C)C)c1O,-10.5% (inactive),–
C/C(O)=C(/C#N)C(=O)Nc1cc(Br)ccc1Br,-8.06% (inactive),–
O=c1[nH]c(CN2CC=C(c3ccccc3)CC2)nc2scc(-c3cccs3)c12,-0.863% (inactive),–
CCOc1ccc2cc(C#N)c(=O)oc2c1,1.36% (inactive),–
C/C=C(/C)C(=O)O[C@H]1C(C)=C2C([C@@H]1OC(=O)CCCCCCC)[C@@](C)(OC(C)=O)C[C@@H](OC(=O)CCC)[C@@]1(O)[C@H]2OC(=O)[C@@]1(C)O (stereo partly drawn),-13.8% (inactive),–
CC(=O)Nc1ccc(OC(=O)c2ccccc2N)cc1,6.81% [at 23.6 µM] (inactive),–
CCCCC/C=C\C/C=C\C/C=C\C/C=C\CCCC(=O)NCCCC(=O)O,-14.3% (inactive),–
Cc1ccc2c(CN3CC=C(c4ccccc4)CC3)cc(=O)oc2c1C,0.701% (inactive),–
COc1ccc(Cc2nccc3cc(OC)c(OC)cc23)cc1OC,-3.36% (inactive),–
Cc1cc(/C=C2/C(=O)NC(=O)N(Cc3ccco3)C2=O)c(C)n1-c1ccc(C(=O)O)cc1,1.17% (inactive),–
O=C(O)c1ccccc1-c1c2cc(Br)c(=O)cc-2oc2[c]([Hg])c(O)c(Br)cc12,-13.4% [at 287 µM] (inactive),–
O[C@H]1[C@H](O)[C@@H](O)CN2CC[C@H](O)[C@H]12,–,inactive
Cc1cc(/C=C2\C(=O)NC(=O)N(c3ccc(F)cc3)C2=O)c(C)n1-c1ccc(C(=O)O)cc1,0.884% (inactive),–
CC(=O)[O][Hg][c]1ccccc1,4.67% [at 287 µM] (inactive),–
Cc1cc(C(=O)CS(=O)(=O)c2ccc(F)cc2)cc(C)c1OC(=O)N(C)C,2.73% [at 23.6 µM] (inactive),–
O[C@@H]1[C@H](O)[C@H]2[C@@H](O)CCN2C[C@@H]1O,-6.64% [at 287 µM] (inactive),–
OC[C@@H]1[C@@H](O)[C@H](O)[C@H]2[C@@H](O)CCN21,-8.3% (inactive),–
Cc1[nH]c2ccccc2c1C1=CCNCC1,0.948% (inactive),–

# From PubChem BioAssay AID2108 (National Center for Advancing Translational Sciences (NCATS), 2009)
